Laboratory results published in the antibiotic and cytotoxicity screens of Wong et al. (2023).
In all, about 39,000 compounds went through this assay and about 3,300 (8.5%) were called active. This excerpt belongs to a sample that is enriched for actives.

What follows are molecules tested on HepG2 (assay: cytotoxicity call (relative viability < 0.9)). Conditions: 10 µM.

**Q.** Which cytotoxicity call does the source give for `COC(=O)[C@H]1CNCCN1c1ccccc1` here?
**A.** inactive

**Q.** With `c1cnc(N[C@@H]2CO[C@@]3(CCNC3)C2)cn1` as the molecule, how does the cytotoxicity call read?
**A.** inactive

**Q.** With `C[C@H]1C[C@@H]2CNC[C@@H]2O1` as the molecule, how does the cytotoxicity call read?
**A.** inactive

**Q.** How did the cytotoxicity call turn out when `O=C([O-])c1ccccc1-c1c2cc(Br)c(=O)cc-2oc2[c]([Hg][OH])c([O-])c(Br)cc12.[Na+].[Na+]` was run?
**A.** inactive

**Q.** `CC1=C[C@H]2[C@]3(O)[C@H](C=C(CO)C[C@]2(O)C1=O)[C@H]1C(C)(C)[C@@]1(O)[C@H](O)[C@@H]3C` was tested. Which cytotoxicity call did it give?
**A.** inactive

**Q.** How did the cytotoxicity call turn out when `C[C@@H]1CN([C@@H](C)CO)C(=O)CCCn2nncc2CO[C@@H]1CN(C)C(=O)Oc1cccc2ccccc12` was run?
**A.** inactive

**Q.** Which cytotoxicity call does the source give for `Nc1ncnc2c1ncn2CCOCP(=O)(O)O` here?
**A.** inactive

**Q.** `COCC(=O)N1[C@@H]2Cn3c(ccc(C4=CCCC4)c3=O)[C@H]1[C@@H](C(=O)OC)[C@@H]2CO` was tested. Which cytotoxicity call did it give?
**A.** inactive

**Q.** `NCCc1c[nH]c2ccc(C(N)=O)cc12` was tested. Which cytotoxicity call did it give?
**A.** inactive

**Q.** With `O=C1[O][SbH]23[O]C(=O)C([O]2)C2[O][SbH]4([O]C(=O)C([O]4)C1[O]3)[O]C2=O` as the molecule, how does the cytotoxicity call read?
**A.** active

**Q.** Which cytotoxicity call does the source give for `C[C@@H](N)Cc1ccc(O)cc1` here?
**A.** inactive

**Q.** For `CC(C)=CCC[C@]1(C)C=Cc2c(O)c3c(c(CC=C(C)C)c2O1)O[C@]12[C@H](C[C@@H]4C[C@H]1C(C)(C)O[C@]2(C/C=C(/C)C(=O)O)[C@@H]4O)C3=O`, which cytotoxicity call is on record?
**A.** inactive

**Q.** Which cytotoxicity call does the source give for `[N-]=[N+]=CC(=O)OCC(N)C(=O)O` (stereo unspecified) here?
**A.** active

**Q.** With `Nc1nnns1` as the molecule, how does the cytotoxicity call read?
**A.** inactive

**Q.** For `NC(=O)c1cn([C@H]2O[C@@H](CO)[C@H](O)[C@@H]2O)c2ncnc(N)c12`, which cytotoxicity call is on record?
**A.** active

**Q.** `CC1=NCCN=C(C)C1N1CCOCC1` was tested. Which cytotoxicity call did it give?
**A.** inactive

**Q.** For `CCC1CN2CCC1CC2C(O)c1ccnc2ccc(OC)cc12` (stereo unspecified), which cytotoxicity call is on record?
**A.** active

**Q.** How did the cytotoxicity call turn out when `C[C@@H]1CN([C@@H](C)CO)C(=O)CCCn2nncc2CO[C@H]1CN(C)C(=O)Oc1ccc2ccccc2c1` was run?
**A.** inactive

**Q.** For `C[C@@H]1CN([C@H](C)CO)C(=O)c2c(c3ccccc3n2C)-c2ccccc2CO[C@H]1CN(C)C(=O)Oc1ccccc1`, which cytotoxicity call is on record?
**A.** inactive

**Q.** `COC(=O)[C@H]1[C@H](CO)[C@H]2Cn3c(cccc3=O)[C@@H]1N2C(=O)C1CC1` was tested. Which cytotoxicity call did it give?
**A.** inactive

**Q.** With `C[C@H]1O[C@H](n2cnc3c(N)ncnc32)C[C@H]1O` as the molecule, how does the cytotoxicity call read?
**A.** inactive

**Q.** Which cytotoxicity call does the source give for `COc1cc2c(cc1OC)C1C(=O)c3ccc4oc(C(C)C)cc4c3OC1CO2` (stereo unspecified) here?
**A.** active

**Q.** For `CC(=C1C(=O)NC(=O)NC1=O)c1ccc(N)cc1`, which cytotoxicity call is on record?
**A.** inactive

**Q.** Which cytotoxicity call does the source give for `[N-]=[N+]=NCc1ccccc1C[C@]1(C(=O)NCCN2CCOCC2)N=C(c2ccc(OCCCO)cc2)O[C@H]1c1ccccc1N=[N+]=[N-]` here?
**A.** active

**Q.** For `Cl.NCCc1cc(O)c(O)cc1O`, which cytotoxicity call is on record?
**A.** inactive

**Q.** `Cn1ccnc1C(=O)N[C@H]1CN[C@@H]2CCCO[C@@H]12` was tested. Which cytotoxicity call did it give?
**A.** inactive

**Q.** With `c1cnc(N2CCOC[C@@]3(CCCNC3)C2)cn1` as the molecule, how does the cytotoxicity call read?
**A.** inactive

**Q.** `O=C(O)c1cc(Cl)ccc1Cl` was tested. Which cytotoxicity call did it give?
**A.** inactive

**Q.** For `CC(=O)OC[C@]12CCC(C)=C[C@H]1O[C@@H]1[C@H](O)[C@@H](OC(C)=O)[C@@]2(C)[C@]12CO2`, which cytotoxicity call is on record?
**A.** active

**Q.** With `FC(F)(F)c1nnc(N2CCNCC2)s1` as the molecule, how does the cytotoxicity call read?
**A.** inactive

**Q.** How did the cytotoxicity call turn out when `O=C1C=C2C(=CCOC2O)O1` (stereo unspecified) was run?
**A.** active

**Q.** With `COC1C(O)C(C)OC(OC2CCC3(C=O)C(CCC4C3CCC3(C)C(C5=CC(=O)OC5)CCC43O)C2)C1O` (stereo unspecified) as the molecule, how does the cytotoxicity call read?
**A.** active

**Q.** How did the cytotoxicity call turn out when `C=CCc1ccc2c(c1)OCO2` was run?
**A.** active

**Q.** Which cytotoxicity call does the source give for `O=[N+]([O-])c1ccc(N(CCO)CCO)c2c1no[n+]2[O-]` here?
**A.** active

**Q.** For `O[C@H]1C2CN3CCN(C2)CC1(c1ccccc1)C3`, which cytotoxicity call is on record?
**A.** inactive

**Q.** Which cytotoxicity call does the source give for `CC1CCC2(NC1)OC1CC3C4CCC5CC(O)CCC5(C)C4CCC3(C)C1C2C.Cl` (stereo unspecified) here?
**A.** inactive

**Q.** For `O=C1C=CC(=O)c2c(O)cccc21`, which cytotoxicity call is on record?
**A.** active

**Q.** Which cytotoxicity call does the source give for `CCCCCCCCCCCCCCCC[n+]1ccccc1` here?
**A.** active

**Q.** `Oc1ccc(N2CCNCC2)cc1` was tested. Which cytotoxicity call did it give?
**A.** inactive

**Q.** How did the cytotoxicity call turn out when `CC(C)[N+](C)(CCC(C(N)=O)(c1ccccc1)c1ccccc1)C(C)C.[I-]` was run?
**A.** inactive

**Q.** `c1ccc2sc(C3(N4CCCCC4)CCCCC3)cc2c1` was tested. Which cytotoxicity call did it give?
**A.** inactive

**Q.** How did the cytotoxicity call turn out when `CN1[C@H](CO)[C@H]2c3ccccc3NC[C@H]21` was run?
**A.** inactive

**Q.** How did the cytotoxicity call turn out when `OCc1ccco1` was run?
**A.** inactive

**Q.** Which cytotoxicity call does the source give for `CC(C)C[C@@H]1C(=O)N2CCC[C@@H]2[C@]2(O)O[C@@](NC(=O)[C@@H]3C=C4c5cccc6[nH]c(Br)c(c56)C[C@@H]4N(C)C3)(C(C)C)C(=O)N12` here?
**A.** inactive

**Q.** How did the cytotoxicity call turn out when `CC1OC(OC2CC(O)C3(CO)C4C(O)CC5(C)C(C6=CC(=O)OC6)CCC5(O)C4CCC3(O)C2)C(O)C(O)C1O.O.O.O.O.O.O.O.O` (stereo unspecified) was run?
**A.** active

**Q.** With `O=S1(=O)COC2(CNC2)CN1` as the molecule, how does the cytotoxicity call read?
**A.** inactive

**Q.** Which cytotoxicity call does the source give for `CC1=NCCc2c1[nH]c1cc(O)ccc21.Cl.O.O` here?
**A.** active

**Q.** How did the cytotoxicity call turn out when `CN1CCN(c2nc(=O)c3c([nH]2)CCCC3)CC1` was run?
**A.** inactive

**Q.** With `CN(CCC[C@@H](O)c1cccnc1)[NH2+][O-]` as the molecule, how does the cytotoxicity call read?
**A.** inactive

**Q.** Which cytotoxicity call does the source give for `CN1CCN(Cc2ccc[nH]2)CC1` here?
**A.** inactive

**Q.** Which cytotoxicity call does the source give for `Cn1cc(NC(=O)c2cc(NC(=O)CNC(=N)N)cn2C)cc1C(=O)NCCC(=N)N` here?
**A.** inactive

**Q.** How did the cytotoxicity call turn out when `CC[C@@H](C)NC=C1C(=O)NC(=O)NC1=O` was run?
**A.** inactive

**Q.** With `CN1CCc2cc([C@H](CN)N(C)C)ccc21` as the molecule, how does the cytotoxicity call read?
**A.** inactive

**Q.** For `CN(C)C(=O)CN1C[C@H]2CON[C@@H]2C1`, which cytotoxicity call is on record?
**A.** inactive

**Q.** `O=C1NC(=S)NC(=O)C1CN1CCOCC1` was tested. Which cytotoxicity call did it give?
**A.** inactive

**Q.** `CC(=O)OCC1=C(C(=O)O)N2C(=O)[C@@H](N)[C@H]2SC1` was tested. Which cytotoxicity call did it give?
**A.** inactive
